5-HT1A blocker – human 5-HT1a receptor antagonists, primary screen, cell-based, CHO, Ga15 NFAT-bla reporter | 5-hydroxytryptamine receptor 1A (Homo sapiens), P08908 | CHO 5-HT1a Ga15 NFAT-bla reporter, antagonist mode | inhibition, % at 10 µM | hit rate 0.68% among 62,000;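 active = inhibition above the mean of all tested compounds plus 3 SD, cut at about 43% in these data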;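 note: receptor stimulated by 5-CT agonist at 100 nM near EC80; beta-lactamase reporter measured by ratiometric fluorescence of a cleavable substrate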
Target sequence (P08908 whole entry, looked up): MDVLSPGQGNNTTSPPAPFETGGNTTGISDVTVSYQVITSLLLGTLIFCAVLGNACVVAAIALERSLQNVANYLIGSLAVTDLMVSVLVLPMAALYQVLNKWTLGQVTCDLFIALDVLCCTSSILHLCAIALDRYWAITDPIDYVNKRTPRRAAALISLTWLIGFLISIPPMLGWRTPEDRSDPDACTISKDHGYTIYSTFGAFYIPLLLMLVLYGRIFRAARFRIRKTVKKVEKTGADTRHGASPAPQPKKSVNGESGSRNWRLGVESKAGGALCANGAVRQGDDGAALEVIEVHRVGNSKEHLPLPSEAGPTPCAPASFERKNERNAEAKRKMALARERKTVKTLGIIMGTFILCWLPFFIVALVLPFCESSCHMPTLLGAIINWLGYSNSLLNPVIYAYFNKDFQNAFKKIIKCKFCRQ
5HT1a ag – human 5-HT1a receptor agonists, primary screen, cell-based, CHO, Ga15 NFAT-bla reporter | 5-hydroxytryptamine receptor 1A (Homo sapiens), P08908 | CHO 5-HT1a Ga15 NFAT-bla reporter, FRET ratio; 0% basal, 100% maximal reference agonist | activation, % at 10 µM | hit rate 0.56% among 65,000;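 active = activation above the screen-wide mean activation plus 3 SD, cut at about 19% in these data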;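 note: 0% = DMSO wells and 100% = 5-CT at EC100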
5HT1E ag – 5-HT1E receptor agonists, primary screen, cell-based, HTS | 5-hydroxytryptamine receptor 1E (Homo sapiens), P28566 | CHO 5-HT1E Ga15 NFAT-bla reporter, FRET; 0% DMSO wells, 100% control agonist wells | activation, % at 6 µM | hit rate 0.69% among 65,000;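 active = activation above a set limit, the screen-wide mean activation plus 3 SD, cut at about 8.5% in these data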;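 note: 100% = positive control agonist at 1 µM giving full maximal response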
HTR1E antagonist – 5-HT1E receptor antagonists, primary screen, cell-based, HTS; 5-hydroxytryptamine receptor 1E (Homo sapiens), P28566; CHO 5-HT1E Ga15 NFAT-bla reporter, FRET, antagonist; inhibition, % at 6 µM; hit rate 0.99% among 65,000; AID 571, 2007;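 active = inhibition above a set limit, the mean inhibition across every tested compound plus 3 SD, cut at about 29% in these data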;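 note: signal is the 460 over 535 nm emission ratio of beta-lactamase substrate; 0% = agonist plus DMSO wells and 100% = wells without agonist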
Her2 expr inh – inhibitors of Her2 protein expression, primary screen, SKBR-3 cells, AlphaScreen, 66K library. Receptor tyrosine-protein kinase erbB-2 (Homo sapiens), P04626. SKBR-3 HER2 protein level, 18-24 h; stronger effect = lower value. HER2 level % of control, % at 10 µM. hit rate 0.69% among 65,000. AID 645, 2007;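 active = HER2 level under 5% of the carrier-only control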;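 note: 100% = DMSO carrier and 0% = 500 nM PU-H71 HSP90 inhibitor; lower value means stronger loss of Her2 protein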
Starred values were filed as active, the others as inactive. An excerpt weighted towards active compounds, which were near 3% of everything screened.

`CCc1nnc(NC(=O)Cn2nnc(-c3ccccc3F)n2)s1` gave 5-HT1A blocker 4.6, 5HT1a ag -0.3, 5HT1E ag 1.5, HTR1E antagonist -4.9 and Her2 expr inh 88.8.
Screening CCn1c(SCC(=O)Nc2cccc(C)n2)nnc1-c1ccco1 returned 5-HT1A blocker 7.9, 5HT1a ag -0.5, 5HT1E ag -1.3, HTR1E antagonist -8.9 and Her2 expr inh 83.0.
COCCCNC(=O)c1ccccc1SC was read as 5-HT1A blocker 15.7, 5HT1a ag -0.9, 5HT1E ag 0.3, HTR1E antagonist 0.9 and Her2 expr inh 103.3.
COC(=O)c1cc(NS(=O)(=O)c2ccc3c(c2)CCC(=O)N3)cc(C(=O)OC)c1 was read as 5-HT1A blocker -5.9, 5HT1a ag -4.6, 5HT1E ag 0.4, HTR1E antagonist 2.8 and Her2 expr inh 87.9.
For COc1ccc(CC(C)N2CCN(c3ccccc3OC)CC2)cc1OC (configuration not stated) the results were 5-HT1A blocker 98.2*, 5HT1a ag -0.2, 5HT1E ag 1.3, HTR1E antagonist 7.5 and Her2 expr inh 81.2.
Screening CC(C)C(c1nnnn1Cc1cccs1)N1CCN(C2CCCC2)CC1 (configuration not stated) returned 5-HT1A blocker 17.0, 5HT1a ag 31.4*, 5HT1E ag 1.1, HTR1E antagonist -2.3 and Her2 expr inh 166.5.
Cc1cc(C(=O)NCCN2CCN(c3cccc(Cl)c3)CC2)n(-c2ccccc2)n1 was read as 5-HT1A blocker 23.6, 5HT1a ag 30.8*, 5HT1E ag 1.5, HTR1E antagonist -4.2 and Her2 expr inh 47.6.
COc1ccccc1N1CCN(CC(O)COc2c(OC)cccc2OC)CC1 (configuration not stated) was read as 5-HT1A blocker 95.1*, 5HT1a ag -3.3, 5HT1E ag 2.9, HTR1E antagonist -4.0 and Her2 expr inh 116.9.
Screening Cc1cc2ccccc2c(=O)n1CC(=O)N(C)c1ccc(F)cc1 returned 5-HT1A blocker -6.8, 5HT1a ag -1.7, 5HT1E ag -0.6, HTR1E antagonist -14.8 and Her2 expr inh 84.5.
Screening CCN1CCN(C(=O)CN(c2ccccc2C)S(C)(=O)=O)CC1 returned 5-HT1A blocker -6.8, 5HT1a ag -1.5, 5HT1E ag -1.5, HTR1E antagonist 12.3 and Her2 expr inh 113.2.
`COc1cc(OC)c(OC)cc1CN1CCN(c2ccccc2OC)CC1` gave 5-HT1A blocker 46.3*, 5HT1a ag -1.1, 5HT1E ag 23.4*, HTR1E antagonist 18.6 and Her2 expr inh 120.5.
CC1Oc2ccccc2N(CC(=O)NCCc2ccccc2)C1=O (configuration not stated) was read as 5-HT1A blocker 2.1, 5HT1a ag -3.3, 5HT1E ag -0.5, HTR1E antagonist 0.2 and Her2 expr inh 93.1.
Cn1nnnc1Sc1ncnc2scc(-c3ccc(F)cc3)c12 was read as 5-HT1A blocker 33.7, 5HT1a ag 0.5, 5HT1E ag 0.2, HTR1E antagonist 47.6* and Her2 expr inh -10.9*.
Screening O=S(=O)(c1ccc(F)cc1)N(CCO)CC(O)Cn1c2ccccc2c2ccccc21 (configuration not stated) returned 5-HT1A blocker 28.1, 5HT1a ag 0.1, 5HT1E ag 0.2, HTR1E antagonist 3.4 and Her2 expr inh -13.3*.
`Cc1cc(C)cc(OCC(=O)Nc2cccc(-c3nnc(-c4ccco4)o3)c2)c1` gave 5-HT1A blocker -12.2, 5HT1a ag 19.6*, 5HT1E ag 0.3, HTR1E antagonist -8.5 and Her2 expr inh 94.7.
Screening CC(CCc1ccccc1)NC(=O)C1CCN(S(=O)(=O)c2cnc[nH]2)CC1 (configuration not stated) returned 5-HT1A blocker -9.1, 5HT1a ag -1.6, 5HT1E ag 1.4, HTR1E antagonist -1.3 and Her2 expr inh 144.3.
Screening Cc1c(Cl)cccc1NC(=O)NC1CCCCC1 returned 5-HT1A blocker 14.6, 5HT1a ag -0.5, 5HT1E ag -0.6, HTR1E antagonist 5.6 and Her2 expr inh 105.8.
`CCOc1ccccc1N1CCN(Cc2ccc(OC)c(OC)c2OC)CC1` gave 5-HT1A blocker 79.8*, 5HT1a ag -3.4, 5HT1E ag 16.6*, HTR1E antagonist 2.8 and Her2 expr inh 69.4.
O=C(O)CN1C(=O)Nc2ccc(Br)cc2C1c1ccccc1 (configuration not stated) was read as 5-HT1A blocker -2.6, 5HT1a ag -3.2, 5HT1E ag -2.6, HTR1E antagonist 32.3* and Her2 expr inh 92.3.
Screening CCOC(=O)c1cc2ccc(OC(=O)c3ccco3)cc2oc1=O returned 5-HT1A blocker -307.7, 5HT1a ag 296.3*, 5HT1E ag 81.3*, HTR1E antagonist -101.6 and Her2 expr inh 112.7.
COC(=O)c1cn(CCOc2ccccc2)c2ccccc12 was read as 5-HT1A blocker 6.1, 5HT1a ag -1.4, 5HT1E ag 0.3, HTR1E antagonist 2.2 and Her2 expr inh 87.2.
For CCOCCCn1c(=S)[nH]c2cc(C(=O)N3CCN(C)CC3)ccc2c1=O the results were 5-HT1A blocker 11.6, 5HT1a ag -0.2, 5HT1E ag 0.4, HTR1E antagonist -0.7 and Her2 expr inh 120.2.
For Cc1ccc(-c2csc3nnc(SCC(=O)Nc4nsc(-c5ccccc5)n4)n23)cc1 the results were 5-HT1A blocker 27.3, 5HT1a ag -0.1, 5HT1E ag 0.5, HTR1E antagonist 20.6 and Her2 expr inh 100.9.
Screening CN(Cc1ccccc1)S(=O)(=O)c1ccc(NC(=O)C2CCCO2)cc1 (configuration not stated) returned 5-HT1A blocker -2.7, 5HT1a ag 4.2, 5HT1E ag 0.4 and HTR1E antagonist -4.0.
For Cn1cc(CN2CCN(c3ccccc3)CC2)c2ccccc21 the results were 5-HT1A blocker 13.3, 5HT1a ag -2.8, 5HT1E ag 11.9*, HTR1E antagonist -8.2 and Her2 expr inh 83.9.
For CCOC(=O)c1ccccc1NC(=O)Cn1c(-c2nonc2N)nc2ccccc21 the results were 5-HT1A blocker 79.7*, 5HT1a ag -2.1, 5HT1E ag -1.6, HTR1E antagonist 74.4* and Her2 expr inh 50.6.
For CC1CN(C2CCN(S(=O)(=O)c3ccccc3)CC2)CC(C)O1 (configuration not stated) the results were 5HT1a ag -0.7, 5HT1E ag -0.7, HTR1E antagonist 52.3* and Her2 expr inh 115.6.
Screening COc1ccc(S(=O)(=O)n2nc(OC(=O)c3c(-c4ccccc4Cl)noc3C)cc2N)cc1 returned 5-HT1A blocker 17.3, 5HT1a ag 1.0, 5HT1E ag 0.2, HTR1E antagonist -8.4 and Her2 expr inh 95.0.
Screening CCC(C)C1C(C#N)=C(N)Oc2n[nH]c(C)c21 (configuration not stated) returned 5-HT1A blocker 14.5, 5HT1a ag -0.7, 5HT1E ag -0.5, HTR1E antagonist 39.0* and Her2 expr inh 103.8.
For Cc1c(=O)n(OCc2ccccc2F)c2ccccc2[n+]1[O-] the results were 5-HT1A blocker -4.2, 5HT1a ag 24.6*, 5HT1E ag -1.1, HTR1E antagonist -9.0 and Her2 expr inh 81.1.
